Assay [1] concerns the target Gonadotropin-releasing hormone receptor (Homo sapiens) (UniProt P30968). The experiment in a line: Human gonadotropin-releasing hormone receptor (GnRHR) small molecule agonists, calcium flux assay in GnRHR-HEK293 cells (AID 1920063). Also: nearly all actives have a fitted effect of over 35% in size. The gist of the method: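 Cells: HEK293 stably expressing human GnRHR. Steps: overnight (18 h) culture, 1 h calcium dye loading at 37 C, compound addition, kinetic fluorescence read at 480/540 nm. Each compound tested at 15 concentrations in triplicate.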

In assay [2] the target is KiSS-1 receptor (Homo sapiens) (UniProt Q969F8). In words: Human kisspeptin (KISS1R) small molecule agonists, calcium flux assay in KISS1R-HEK293 cells (AID 1920064; active = well fitted activation curve with a large enough effect in the repeat runs). An outline of the steps:
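Cells plated and incubated 18 h; dye added, 1 h at 37 C; compounds in DMSO pinned in; signal read at 480/540 nm every second for 3 min. Each compound tested at 15 concentrations in triplicate.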
In general terms: Calcium assays in cells follow changes in intracellular calcium, usually with a dye or a luminescent sensor.

Assay [3] can be described thus: G protein-coupled receptor (GPCR) small molecule agonists, calcium flux assay: HEK293 wild type cell line counter screen (AID 1920065). The gist of the method:
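Counter-screen of the Tox21 10K library for non-specific calcium release: dye-loaded cells received compounds in DMSO and were monitored by kinetic fluorescence (480/540 nm, 3 min). Fifteen concentrations, run in triplicate.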

Assay [4] is described as follows: p53 small molecule agonists, cell-based qHTS assay with human liver microsomes: qHTS cell viability counter screen (AID 1963579). Also: nearly all actives have a fitted effect of over 45% in size. The gist of the method:
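In this multiplexed counter screen, the reporter plates were subsequently treated with CellTiter-Glo so that cell viability, reflected by luminescence, could be recorded for p53RE-bla cells dosed 16 h with compounds under microsomal activation (HLM and NADPH).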
A general note: qHTS replaces the single test concentration by a dilution series.

Assay [5] can be described thus: p53 small molecule agonists, cell-based qHTS assay with rat liver microsomes: qHTS cell viability counter screen (AID 1963580). Also: nearly all actives have a fitted effect of over 45% in size. Also: potency is read from the fitted curve at half-maximal effect. The gist of the method: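 p53RE-bla HCT-116 cells (4,000/well) rested 5 h at 37 C, then given Tox21 compounds in DMSO with rat liver microsomes (0.5 mg/mL final) plus NADPH (0.5 mg/mL final) for 16 h at 37 C. Viability read by CellTiter-Glo luminescence after 30 min at room temperature.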

The nature of assay [6]: p53 small molecule agonists, cell-based qHTS assay: qHTS cell viability counter screen (AID 1963581). Also: nearly all actives have a fitted effect of over 45% in size. The gist of the method:
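Cells: HCT-116 with p53 response element-driven beta-lactamase. Treatment: 16 h, 37 C, compounds in DMSO. Read: CellTiter-Glo luminescence after 30 min RT.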

The target of assay [7] is 5-hydroxytryptamine receptor 2A (Homo sapiens) (UniProt P28223). The experiment in a line: 5-hydroxytryptamine receptor 2A (HTR2A) small molecule antagonists, cell-based qHTS assay (AID 1963586). Also: nearly all actives have a fitted effect of over 45% in size. An outline of the steps:
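Antagonist-mode intracellular calcium assay: DOI (4 nM) added after 5 min compound pre-incubation at room temperature to dye-loaded HTR2A-CHO cells. Fluorescence followed for 3 min, sampled every second.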

Assay [8] has the same target. In words: 5-hydroxytryptamine receptor 2A (HTR2A) small molecule agonists, cell-based qHTS assay (AID 1963587). Also: nearly all actives have a fitted effect of over 30% in size. An outline of the steps:
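HTR2A-CHO cells, plated 18 h at 37 C/5% CO2, dye-loaded 1 h at 37 C; compounds in DMSO added by pin tool (agonist mode). Intracellular calcium flux read as kinetic fluorescence on FDSS over 2 min at 1 s intervals.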

For assay [9], the target named is Muscarinic acetylcholine receptor M1 (Homo sapiens) (UniProt P11229). The experiment in a line: Cholinergic receptor muscarinic 1 (CHRM1) small molecule antagonists, cell-based qHTS assay (AID 1963588). Also: nearly all actives have a fitted effect of over 40% in size. Also: potency is read from the fitted curve at half-maximal effect. An outline of the steps:
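CHRM1-CHO calcium-flux assay, antagonist mode. Cells were seeded 18 h, dye-loaded 1 h at 37 C and given compound for 5 min at RT, then acetylcholine was added at 50nM. FDSS fluorescence was read 3 min; 15 concentrations, three runs.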

The target is the same in assay [10]. In words: Cholinergic receptor muscarinic 1 (CHRM1) small molecule agonists, cell-based qHTS assay (AID 1963589). Also: nearly all actives have a fitted effect of over 35% in size. The gist of the method:
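Agonist-mode qHTS in CHO cells stably carrying human muscarinic M1. Intracellular calcium is tracked by fluorescence every second after compound transfer; each compound runs at 15 concentrations in three independent runs.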

Assay [11] in a line: cAMP Responsive Elements (CRE) small molecule agonists, cell-based qHTS assay (AID 1963590). The gist of the method: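 Agonist mode qHTS in CRE-bla HEK 293T cells: compounds dosed from DMSO for 3 h at 37 C/5% CO2, followed by LiveBLAzer B/G FRET substrate for 2 h at room temperature.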
Assay [12] can be described thus: cAMP Responsive Elements (CRE) small molecule antagonists, cell-based qHTS assay (AID 1963591; active = well fitted inhibition curve with a large enough effect in the signal ratio in the repeat runs, not every such curve was filed as active; the % refers to the signal ratio; also: potency is read from the fitted curve at half-maximal effect). The gist of the method:
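Antagonist mode: test compounds are co-incubated with the adenylyl cyclase activator NKH477 (0.25 uM final) on CRE-bla HEK293T cells for 3 h at 37 °C, followed by LiveBLAzer substrate loading.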

In assay [13] the target is Beta-2 adrenergic receptor (Homo sapiens) (UniProt P07550). The experiment in a line: Adrenergic beta2 receptor (ADRB2) small molecule antagonists, cell-based qHTS assay (AID 1963592). Also: series mostly up to about 92 µM; nearly all actives have a fitted effect of over 50% in size. The gist of the method:
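Cells (CHO, stable ADRB2 overexpression) incubated 18-20hr at 37C; compounds added from DMSO; agonist mix (1nM isoproterenol, 100uM IBMX, 25uM Ro-20-1724) added; 0.5hr RT; d2-cAMP and anti-cAMP-cryptate added; 1hr RT; 665/615 nm read.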

For assay [14] the target is unchanged. The experiment in a line: Adrenergic beta2 receptor (ADRB2) small molecule agonists, cell-based qHTS assay (AID 1963593).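 Also: CHO cells stably overexpressing human ADRB2.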 An outline of the steps: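 CHO cells stably over-expressing ADRB2 were plated overnight at 37C, then dosed with compounds plus a stimulation mix containing 100uM IBMX and 25uM Ro-20-1724 for 0.5hr at room temperature. cAMP was measured by HTRF competition, 1hr.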

The target in assay [15] is D(2) dopamine receptor (Homo sapiens) (UniProt P14416). The experiment in a line: Dopamine D2 receptor (DRD2) small molecule antagonists, cell-based qHTS assay (AID 1963595; active = well fitted inhibition curve with a large enough effect in the signal ratio in the repeat runs, with a control signal flat; the % refers to the signal ratio; also: potency is read from the fitted curve at half-maximal effect). An outline of the steps:
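Cells were plated and grown for 24 h at 37 °C. Ro20-1724 (0.1 mM final) went in first, then compound for 10 min. NKH477 (200 nM) with quinpirole (12 nM) followed for 30 min at RT, then HTRF detection reagents for 1 h.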

Assay [16] is described as follows: p53 small molecule agonists, cell-based qHTS assay (AID 1963582; active = well fitted activation curve with a large enough effect in the signal ratio in the repeat runs, not every such curve was filed as active; the % refers to the signal ratio). An outline of the steps: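 Quantitative HTS in p53RE-bla cells: after a 5 h settling period, compounds delivered in DMSO were left on cells for 16 h at 37 C, and reporter induction was measured as fluorescence following 2 h substrate loading.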
Assay [17] concerns the target D(2) dopamine receptor (Homo sapiens) (UniProt P14416). In words: Dopamine D2 receptor (DRD2) small molecule agonists, cell-based qHTS assay (AID 1963594). Also: nearly all actives have a fitted effect of over 35% in size. An outline of the steps:
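HEK293 cells stably expressing DRD2 were cultured 24 h at 37 C, then given Ro20-1724 (0.1 mM final) and compounds for 10 min at room temperature. NKH477 (200nM) was then added for 30 min. cAMP was read by HTRF.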

A short description of assay [18]: p53 small molecule agonists, cell-based qHTS assay with rat liver microsomes (AID 1963578). Also: potency is read from the fitted curve at half-maximal effect. An outline of the steps: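 With rat liver microsomes and NADPH present (0.5 mg/mL final each), p53RE-bla cells are treated with compound for 16 h at 37 C. LiveBLAzer detection mixture is then applied for 2 h at room temperature in the dark.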
A short description of assay [19]: p53 small molecule agonists, cell-based qHTS assay with human liver microsomes (AID 1963577).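 Also: p53 response element beta-lactamase reporter cells with liver microsomes plus NADPH.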 An outline of the steps:
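16 h, 37 C exposure of p53RE-bla cells to compounds with human liver microsomes and NADPH (0.5 mg/mL final each); detection via LiveBLAzer mixture, 2 h dark at room temperature.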

Inconclusive results are not listed. The source made the active and inactive calls. Unless noted, calls follow the shape of the full dose curve.

Muscarinic acetylcholine receptor M1 (Homo sapiens), sequence (P11229 whole entry, looked up): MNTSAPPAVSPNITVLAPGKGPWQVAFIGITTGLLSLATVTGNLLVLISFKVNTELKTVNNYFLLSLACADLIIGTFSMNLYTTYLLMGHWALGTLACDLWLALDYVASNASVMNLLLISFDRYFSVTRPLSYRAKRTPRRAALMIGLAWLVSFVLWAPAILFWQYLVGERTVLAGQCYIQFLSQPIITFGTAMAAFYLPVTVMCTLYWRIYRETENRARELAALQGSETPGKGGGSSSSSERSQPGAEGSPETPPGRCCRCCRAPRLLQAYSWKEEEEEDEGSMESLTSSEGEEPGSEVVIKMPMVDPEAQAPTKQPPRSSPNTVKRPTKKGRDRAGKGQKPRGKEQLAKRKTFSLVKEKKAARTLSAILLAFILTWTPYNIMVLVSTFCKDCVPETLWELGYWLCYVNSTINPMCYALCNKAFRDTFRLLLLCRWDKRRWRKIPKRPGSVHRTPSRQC
Beta-2 adrenergic receptor (Homo sapiens), sequence (P07550 whole entry, looked up): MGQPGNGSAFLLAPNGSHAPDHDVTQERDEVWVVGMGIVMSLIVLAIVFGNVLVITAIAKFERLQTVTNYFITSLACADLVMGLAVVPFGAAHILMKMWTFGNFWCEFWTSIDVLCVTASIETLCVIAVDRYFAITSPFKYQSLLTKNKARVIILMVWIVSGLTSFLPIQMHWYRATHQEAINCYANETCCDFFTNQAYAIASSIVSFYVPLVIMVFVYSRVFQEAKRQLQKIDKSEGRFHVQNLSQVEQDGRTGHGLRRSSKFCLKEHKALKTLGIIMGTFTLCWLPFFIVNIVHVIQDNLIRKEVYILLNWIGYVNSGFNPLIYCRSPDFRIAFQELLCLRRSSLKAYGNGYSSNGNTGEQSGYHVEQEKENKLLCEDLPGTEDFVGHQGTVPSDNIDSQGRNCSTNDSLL
D(2) dopamine receptor (Homo sapiens), sequence (P14416 whole entry, looked up): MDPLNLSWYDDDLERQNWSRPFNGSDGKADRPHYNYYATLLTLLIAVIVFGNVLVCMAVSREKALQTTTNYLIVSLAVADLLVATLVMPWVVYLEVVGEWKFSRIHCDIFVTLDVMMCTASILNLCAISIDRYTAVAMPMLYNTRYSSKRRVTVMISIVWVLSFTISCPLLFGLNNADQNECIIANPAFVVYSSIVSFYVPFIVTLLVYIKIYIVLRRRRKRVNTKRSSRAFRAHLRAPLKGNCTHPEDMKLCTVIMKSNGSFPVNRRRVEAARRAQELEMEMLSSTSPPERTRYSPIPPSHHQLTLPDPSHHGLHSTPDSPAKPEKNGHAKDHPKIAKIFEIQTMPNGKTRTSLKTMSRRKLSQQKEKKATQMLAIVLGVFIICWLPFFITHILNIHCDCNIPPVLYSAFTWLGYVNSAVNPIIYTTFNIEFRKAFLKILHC
KiSS-1 receptor (Homo sapiens), sequence (Q969F8 whole entry, looked up): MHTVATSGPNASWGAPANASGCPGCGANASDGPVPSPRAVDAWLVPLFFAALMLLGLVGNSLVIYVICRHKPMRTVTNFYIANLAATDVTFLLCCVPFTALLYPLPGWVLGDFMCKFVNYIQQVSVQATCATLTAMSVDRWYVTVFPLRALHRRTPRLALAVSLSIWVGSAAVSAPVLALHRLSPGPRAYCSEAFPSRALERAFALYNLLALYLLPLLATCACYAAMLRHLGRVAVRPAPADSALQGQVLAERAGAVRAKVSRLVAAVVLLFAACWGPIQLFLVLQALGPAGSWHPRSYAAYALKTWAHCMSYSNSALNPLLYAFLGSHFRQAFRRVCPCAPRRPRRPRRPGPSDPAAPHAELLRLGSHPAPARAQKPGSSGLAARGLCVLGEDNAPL
Gonadotropin-releasing hormone receptor (Homo sapiens), sequence (P30968 whole entry, looked up): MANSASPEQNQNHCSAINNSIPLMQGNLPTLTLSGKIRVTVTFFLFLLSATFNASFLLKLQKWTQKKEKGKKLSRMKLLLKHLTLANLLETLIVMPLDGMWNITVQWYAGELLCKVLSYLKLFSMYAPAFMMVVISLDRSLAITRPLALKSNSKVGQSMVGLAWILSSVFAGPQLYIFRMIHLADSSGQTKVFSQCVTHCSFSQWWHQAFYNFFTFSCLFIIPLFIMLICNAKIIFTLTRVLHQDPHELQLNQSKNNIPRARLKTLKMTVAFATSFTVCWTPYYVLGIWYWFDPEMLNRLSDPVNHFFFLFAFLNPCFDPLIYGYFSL
5-hydroxytryptamine receptor 2A (Homo sapiens), sequence (P28223 whole entry, looked up): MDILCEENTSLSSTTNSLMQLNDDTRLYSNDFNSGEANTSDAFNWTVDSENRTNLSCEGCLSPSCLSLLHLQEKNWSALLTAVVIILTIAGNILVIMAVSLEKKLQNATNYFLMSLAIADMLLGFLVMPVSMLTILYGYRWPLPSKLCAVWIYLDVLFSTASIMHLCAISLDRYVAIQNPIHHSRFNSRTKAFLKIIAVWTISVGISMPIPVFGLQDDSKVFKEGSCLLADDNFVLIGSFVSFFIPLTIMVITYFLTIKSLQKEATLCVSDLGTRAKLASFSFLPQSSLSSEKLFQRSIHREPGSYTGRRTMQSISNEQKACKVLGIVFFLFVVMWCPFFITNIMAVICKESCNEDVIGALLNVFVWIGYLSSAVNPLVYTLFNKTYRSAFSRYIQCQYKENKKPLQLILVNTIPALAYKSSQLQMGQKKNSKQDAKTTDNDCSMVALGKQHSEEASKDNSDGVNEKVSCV

In the case of `CCCCN(CCC(=O)OCC)C(C)=O`, the Potency entry in assay [1], in [2], in assay [3], in assay [4], in assay [5] and in assay [6] was “inactive” in each case. Moreover, the Potency entry in assay [7], in [8], in assay [9], in [10], in assay [11] and in [12] was “inactive” throughout. Besides, the Potency entry in [13], in assay [14] and in [15] was “inactive” in each case.
As to `O=C(O)COCCN1CCN(C(c2ccccc2)c2ccc(Cl)cc2)CC1` (stereo not given), the Potency result in assay [1], in assay [2], in assay [3], in [6], in assay [16] and in assay [7] was “inactive” in each case. Further, the Potency entry in assay [8], in assay [9], in assay [10], in assay [11], in [12] and in assay [13] was “inactive” each time. Moreover, the Potency entry in assay [14], in assay [17] and in assay [15] was “inactive” in each case.
With `Cc1ccc(O)c([C@H](CCN(C(C)C)C(C)C)c2ccccc2)c1`, the Potency entry in assay [1], in assay [2], in assay [3], in assay [18], in assay [4] and in assay [5] was “inactive” throughout. Besides, the Potency entry in [16], in assay [7], in [10], in [11], in assay [12] and in [13] was “inactive” throughout. Further, the Potency entry in assay [14], in [17] and in assay [15] was “inactive” throughout. In assay [9], the Potency was 0.0326 µM (active).
As for `O=S(=O)(O)c1ccccc1/C=C/c1ccc(-c2ccc(/C=C/c3ccccc3S(=O)(=O)O)cc2)cc1`, the Potency result in assay [1], in assay [2], in assay [3], in [4], in assay [5] and in [6] was “inactive” throughout. For the same compound, the Potency entry in assay [7], in [10], in assay [13], in assay [17] and in assay [15] was “inactive” throughout. In addition, the Potency in [18] was 11.7 µM (active).
Turning to `O=C1c2c(O)ccc(O)c2C(=O)c2c(NCCNCCO)ccc(NCCNCCO)c21`, the Potency entry in assay [1], in assay [2], in assay [3] and in assay [11] was “inactive” in each case. The Potency is 19.9 µM (active) in assay [5] and 21.1 µM (active) in assay [12].
As for `COCCOC`, the Potency entry in assay [1], in assay [2], in assay [3], in assay [4], in assay [7] and in assay [8] was “inactive” each time. Moreover, the Potency entry in assay [9], in assay [10], in assay [11], in assay [13], in [17] and in assay [15] was “inactive” throughout.
Consider `CN1CCN(CCCN2c3ccccc3Sc3ccc(S(=O)(=O)N(C)C)cc32)CC1`, for which the Potency result in [1], in assay [2], in assay [3], in assay [19], in [4] and in assay [5] was “inactive” each time. Also, the Potency result in assay [6], in assay [16], in assay [8], in assay [10] and in assay [17] was “inactive” in each case. For the same compound, the Potency in assay [9] was 5.16 µM (active); in [15], 0.0473 µM (active).
As for `COc1ccc(CCN(C)CCCC(C#N)(c2ccc(OC)c(OC)c2)C(C)C)cc1OC` (stereo not given), the Potency result in [1], in assay [2], in assay [3], in [4], in [5] and in assay [6] was “inactive” each time. Also, the Potency entry in [13], in assay [17] and in assay [15] was “inactive” in each case.
Take `CCN(CC)c1ccc(N=Nc2ccccc2)cc1`: the Potency entry in [1], in assay [2], in assay [3], in assay [19], in [4] and in assay [5] was “inactive” in each case. For the same compound, the Potency entry in [6], in assay [16], in [7], in assay [8], in [9] and in assay [10] was “inactive” each time. Besides, the Potency result in assay [12], in [13], in [14], in [17] and in assay [15] was “inactive” throughout.

For the origin of these results see PubChem BioAssay (Tox21).
